# The supplement of paper PMC10849652
# The full data set covers some 7,900 targets. This sample favours those with a hit. About 0.6% of all pairs of compound and target were hits. A number with no mark means an inactive call.
# What was measured:
# Experiment in all cases: log2 fold change, soluble protein after heating vs DMSO (PISA); higher = thermal stabilisation; K562 cells, 10 uM, 30 min; active = over 0.2 and 3.5 SD of the protein, either way, in both replicates (recomputed)
# [1] = compound: CS(=O)(=O)c1ccc(-c2cnc(N)c(C(=O)Nc3ccccc3)n2)cc1
# Procedure, shortened: (§1)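 Thermal stability values are relative to control samples and come from duplicates. They are expressed as log2 fold changes. For measurement, K562 cells (2×10^6 cells/mL) received 10 μM compound for 30 min, and aliquots were heated for 3 min over 48°C-58°C, pooled, and extracted at 4°C in PBS with 0.5% NP-40. Soluble protein, the supernatant after 21,000xg for 90 min, was quantified by TMTpro 16plex LC-MS/MS with equalised channel sums.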
# crizotinib = compound: C[C@@H](Oc1cc(-c2cnn(C3CCNCC3)c2)cnc1N)c1c(Cl)ccc(F)c1Cl [crizotinib]
# Procedure, shortened: as §1
# [2] = compound: C[C@@H]1COCCN1C2=NC(=NC(=C2)C3(CC3)S(=O)(=O)C)C4=C5C=CNC5=CC=C4
# Procedure, shortened: as §1
# [3] = compound: C[C@H](C1=CC=C(C=C1)C(=O)NC2=C3C=CNC3=NC=C2)N
# Procedure, shortened: as §1
# duvelisib = compound: C[C@H](Nc1ncnc2nc[nH]c12)c1cc2cccc(Cl)c2c(=O)n1-c1ccccc1 [duvelisib]
# Procedure, shortened: as §1
# gandotinib = compound: Cc1cc(Nc2cc(CN3CCOCC3)c3nc(C)c(Cc4ccc(Cl)cc4F)n3n2)n[nH]1 [gandotinib]
# Procedure, shortened: as §1
# tozasertib = compound: Cc1cc(Nc2cc(N3CCN(C)CC3)nc(Sc3ccc(NC(=O)C4CC4)cc3)n2)n[nH]1 [tozasertib]
# Procedure, shortened: as §1
# [4] = compound: Cc1cc(SCc2sc(-c3ccc(C(F)(F)F)cc3)nc2C)ccc1OCC(=O)O
# Procedure, shortened: as §1
# doramapimod = compound: Cc1ccc(-n2nc(C(C)(C)C)cc2NC(=O)Nc2ccc(OCCN3CCOCC3)c3ccccc23)cc1 [doramapimod]
# Procedure, shortened: as §1
# bafetinib = compound: Cc1ccc(NC(=O)c2ccc(CN3CC[C@H](N(C)C)C3)c(C(F)(F)F)c2)cc1Nc1nccc(-c2cncnc2)n1 [bafetinib]
# Procedure, shortened: as §1
# [5] = compound: Cc1cccc(CC(=O)N2CCc3c2ccc(-c2cn(C)c4ncnc(N)c24)c3F)n1
# Procedure, shortened: as §1
# nilotinib = compound: Cc1cn(-c2cc(NC(=O)c3ccc(C)c(Nc4nccc(-c5cccnc5)n4)c3)cc(C(F)(F)F)c2)cn1 [nilotinib]
# Procedure, shortened: as §1
# [6] = compound: Cc1nc(Nc2n[nH]c3c2CN(C(=O)N[C@H](CN(C)C)c2ccccc2)C3(C)C)c2sccc2n1
# Procedure, shortened: as §1
# dasatinib = compound: Cc1nc(Nc2ncc(C(=O)Nc3c(C)cccc3Cl)s2)cc(N2CCN(CCO)CC2)n1 [dasatinib]
# Procedure, shortened: as §1
# [7] = compound: Cc1ncc(-c2ccnc(Nc3ccc(S(C)(=O)=O)cc3)n2)n1C(C)C
# Procedure, shortened: as §1
# [8] = compound: Cn1cc(-c2ccc3c(c2)CCN3C(=O)Cc2cccc(C(F)(F)F)c2)c2c(N)ncnc21
# Procedure, shortened: as §1
# tipifarnib = compound: Cn1cncc1[C@@](N)(c1ccc(Cl)cc1)c1ccc2c(c1)c(-c1cccc(Cl)c1)cc(=O)n2C [tipifarnib]
# Procedure, shortened: as §1
# ispinesib = compound: Cc1ccc(C(=O)N(CCCN)[C@@H](c2nc3cc(Cl)ccc3c(=O)n2Cc2ccccc2)C(C)C)cc1 [ispinesib]
# Procedure, shortened: as §1
# [9] = compound: Cn1cc(-c2ccc3nnc(C(F)(F)c4ccc5ncccc5c4)n3n2)cn1
# Procedure, shortened: as §1
# mubritinib = compound: FC(F)(F)c1ccc(/C=C/c2nc(COc3ccc(CCCCn4ccnn4)cc3)co2)cc1 [mubritinib]
# Procedure, shortened: as §1
# UniProt Q16891, sequence (Q16891 whole entry, looked up): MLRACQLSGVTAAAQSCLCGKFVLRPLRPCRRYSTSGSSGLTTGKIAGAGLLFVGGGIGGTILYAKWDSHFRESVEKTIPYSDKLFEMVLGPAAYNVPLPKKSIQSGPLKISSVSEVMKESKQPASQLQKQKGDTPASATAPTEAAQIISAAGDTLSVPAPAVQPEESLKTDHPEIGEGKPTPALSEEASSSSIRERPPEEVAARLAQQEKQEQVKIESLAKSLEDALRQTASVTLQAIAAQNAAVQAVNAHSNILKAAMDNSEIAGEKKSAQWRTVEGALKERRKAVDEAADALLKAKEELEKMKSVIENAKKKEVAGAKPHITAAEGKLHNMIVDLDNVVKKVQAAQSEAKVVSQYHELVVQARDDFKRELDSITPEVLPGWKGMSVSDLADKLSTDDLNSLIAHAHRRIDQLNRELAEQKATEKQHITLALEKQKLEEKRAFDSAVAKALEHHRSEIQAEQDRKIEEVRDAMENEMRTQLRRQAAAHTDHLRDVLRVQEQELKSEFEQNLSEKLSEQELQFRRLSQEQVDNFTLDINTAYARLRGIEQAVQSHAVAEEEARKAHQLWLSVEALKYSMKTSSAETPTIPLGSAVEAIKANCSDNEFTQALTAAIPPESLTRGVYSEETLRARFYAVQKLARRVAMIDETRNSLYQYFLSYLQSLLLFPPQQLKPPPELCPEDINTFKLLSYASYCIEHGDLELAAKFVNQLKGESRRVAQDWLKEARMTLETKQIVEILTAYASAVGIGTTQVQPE
# UniProt Q8TBB5, sequence (Q8TBB5 whole entry, looked up): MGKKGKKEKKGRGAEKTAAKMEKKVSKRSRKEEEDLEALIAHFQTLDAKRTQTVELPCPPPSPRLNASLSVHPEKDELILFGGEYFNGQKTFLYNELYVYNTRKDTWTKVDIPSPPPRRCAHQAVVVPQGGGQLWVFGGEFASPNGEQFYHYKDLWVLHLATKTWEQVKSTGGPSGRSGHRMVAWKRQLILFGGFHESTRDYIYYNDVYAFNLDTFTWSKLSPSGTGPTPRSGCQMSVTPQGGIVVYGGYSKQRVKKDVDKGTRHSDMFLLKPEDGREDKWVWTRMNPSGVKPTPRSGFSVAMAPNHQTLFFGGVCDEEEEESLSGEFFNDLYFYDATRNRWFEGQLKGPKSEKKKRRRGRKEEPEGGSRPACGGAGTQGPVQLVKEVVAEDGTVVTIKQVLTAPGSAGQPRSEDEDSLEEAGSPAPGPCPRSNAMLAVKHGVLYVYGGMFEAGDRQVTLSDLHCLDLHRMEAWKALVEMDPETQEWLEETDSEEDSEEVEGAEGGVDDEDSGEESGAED
# UniProt P11717, sequence (P11717 whole entry, looked up): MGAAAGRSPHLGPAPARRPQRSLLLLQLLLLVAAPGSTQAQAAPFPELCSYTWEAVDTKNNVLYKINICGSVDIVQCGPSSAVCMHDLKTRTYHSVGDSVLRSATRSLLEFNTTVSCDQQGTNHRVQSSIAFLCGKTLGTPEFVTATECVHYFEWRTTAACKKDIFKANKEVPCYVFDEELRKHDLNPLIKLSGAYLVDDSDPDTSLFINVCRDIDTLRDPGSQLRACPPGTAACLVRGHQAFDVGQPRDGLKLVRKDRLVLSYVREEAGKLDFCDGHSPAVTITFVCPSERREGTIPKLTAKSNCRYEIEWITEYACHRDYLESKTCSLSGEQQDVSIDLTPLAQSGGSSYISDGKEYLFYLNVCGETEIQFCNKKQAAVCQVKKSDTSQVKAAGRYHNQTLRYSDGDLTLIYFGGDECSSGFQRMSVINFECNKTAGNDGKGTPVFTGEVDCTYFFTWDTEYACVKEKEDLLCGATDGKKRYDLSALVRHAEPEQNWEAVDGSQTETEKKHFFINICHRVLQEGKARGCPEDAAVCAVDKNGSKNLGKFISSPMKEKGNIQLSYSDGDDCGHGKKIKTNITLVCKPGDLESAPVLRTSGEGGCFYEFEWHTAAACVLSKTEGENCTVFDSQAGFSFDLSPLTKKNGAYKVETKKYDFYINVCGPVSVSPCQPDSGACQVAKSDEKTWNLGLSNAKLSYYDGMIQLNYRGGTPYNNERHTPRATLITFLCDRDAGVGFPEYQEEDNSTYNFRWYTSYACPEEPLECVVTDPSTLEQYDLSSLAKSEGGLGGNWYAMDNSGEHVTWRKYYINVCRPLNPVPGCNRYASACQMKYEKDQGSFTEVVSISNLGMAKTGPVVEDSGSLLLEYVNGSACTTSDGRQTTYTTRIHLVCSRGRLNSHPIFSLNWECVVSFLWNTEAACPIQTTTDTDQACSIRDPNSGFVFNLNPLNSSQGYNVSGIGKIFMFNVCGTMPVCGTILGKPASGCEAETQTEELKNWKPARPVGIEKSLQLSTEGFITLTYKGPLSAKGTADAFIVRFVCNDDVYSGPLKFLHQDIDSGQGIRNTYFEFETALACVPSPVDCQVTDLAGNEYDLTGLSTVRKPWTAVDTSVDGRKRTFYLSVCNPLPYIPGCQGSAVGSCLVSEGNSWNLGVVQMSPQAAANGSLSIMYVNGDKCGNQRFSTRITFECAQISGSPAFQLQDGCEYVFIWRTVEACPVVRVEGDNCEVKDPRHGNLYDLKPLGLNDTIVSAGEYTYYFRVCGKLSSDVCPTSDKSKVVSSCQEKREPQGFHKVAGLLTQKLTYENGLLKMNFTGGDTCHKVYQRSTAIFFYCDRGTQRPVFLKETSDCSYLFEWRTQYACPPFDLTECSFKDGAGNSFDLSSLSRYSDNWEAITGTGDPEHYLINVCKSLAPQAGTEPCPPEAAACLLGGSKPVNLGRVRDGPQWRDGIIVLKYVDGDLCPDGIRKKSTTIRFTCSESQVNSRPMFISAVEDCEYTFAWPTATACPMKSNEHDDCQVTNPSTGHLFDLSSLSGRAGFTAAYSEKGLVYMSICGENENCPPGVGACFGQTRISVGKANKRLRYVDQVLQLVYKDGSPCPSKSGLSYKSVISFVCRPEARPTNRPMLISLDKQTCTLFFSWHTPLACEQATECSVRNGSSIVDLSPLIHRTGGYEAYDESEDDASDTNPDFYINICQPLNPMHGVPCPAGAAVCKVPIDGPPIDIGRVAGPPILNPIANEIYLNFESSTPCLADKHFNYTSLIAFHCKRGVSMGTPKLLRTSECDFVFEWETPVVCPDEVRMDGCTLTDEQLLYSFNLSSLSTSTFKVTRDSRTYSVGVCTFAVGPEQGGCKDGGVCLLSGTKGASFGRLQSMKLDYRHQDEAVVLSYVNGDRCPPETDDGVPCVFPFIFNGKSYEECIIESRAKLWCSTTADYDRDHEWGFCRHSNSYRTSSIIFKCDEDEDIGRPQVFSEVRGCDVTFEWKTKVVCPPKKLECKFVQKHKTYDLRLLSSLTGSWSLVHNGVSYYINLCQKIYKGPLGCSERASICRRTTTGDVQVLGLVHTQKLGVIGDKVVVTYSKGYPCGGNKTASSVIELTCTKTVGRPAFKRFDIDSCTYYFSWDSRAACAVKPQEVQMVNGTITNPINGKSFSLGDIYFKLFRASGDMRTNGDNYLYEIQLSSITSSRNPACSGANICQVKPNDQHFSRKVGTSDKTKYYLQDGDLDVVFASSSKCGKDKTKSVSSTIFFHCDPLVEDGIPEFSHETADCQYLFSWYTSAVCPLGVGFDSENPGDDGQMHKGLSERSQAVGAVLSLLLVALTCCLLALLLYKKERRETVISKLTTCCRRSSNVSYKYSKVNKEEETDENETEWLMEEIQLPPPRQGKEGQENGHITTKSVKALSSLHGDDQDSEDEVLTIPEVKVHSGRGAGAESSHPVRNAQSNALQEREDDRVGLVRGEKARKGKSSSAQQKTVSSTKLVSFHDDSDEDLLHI
# UniProt Q8WVP7, sequence (Q8WVP7 whole entry, looked up): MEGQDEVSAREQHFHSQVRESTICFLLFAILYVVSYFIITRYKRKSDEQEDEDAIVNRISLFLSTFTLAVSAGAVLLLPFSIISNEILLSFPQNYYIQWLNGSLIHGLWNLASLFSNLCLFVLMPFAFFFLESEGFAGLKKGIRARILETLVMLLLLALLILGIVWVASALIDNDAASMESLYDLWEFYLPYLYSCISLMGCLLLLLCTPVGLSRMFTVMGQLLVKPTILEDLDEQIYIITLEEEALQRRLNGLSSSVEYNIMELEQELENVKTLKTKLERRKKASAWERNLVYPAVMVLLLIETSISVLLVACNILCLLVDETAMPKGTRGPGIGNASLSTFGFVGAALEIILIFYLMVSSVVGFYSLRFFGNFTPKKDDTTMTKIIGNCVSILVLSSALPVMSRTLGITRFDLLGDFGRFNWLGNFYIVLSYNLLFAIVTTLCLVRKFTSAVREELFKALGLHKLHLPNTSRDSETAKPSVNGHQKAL
# UniProt Q8N108, sequence (Q8N108 whole entry, looked up): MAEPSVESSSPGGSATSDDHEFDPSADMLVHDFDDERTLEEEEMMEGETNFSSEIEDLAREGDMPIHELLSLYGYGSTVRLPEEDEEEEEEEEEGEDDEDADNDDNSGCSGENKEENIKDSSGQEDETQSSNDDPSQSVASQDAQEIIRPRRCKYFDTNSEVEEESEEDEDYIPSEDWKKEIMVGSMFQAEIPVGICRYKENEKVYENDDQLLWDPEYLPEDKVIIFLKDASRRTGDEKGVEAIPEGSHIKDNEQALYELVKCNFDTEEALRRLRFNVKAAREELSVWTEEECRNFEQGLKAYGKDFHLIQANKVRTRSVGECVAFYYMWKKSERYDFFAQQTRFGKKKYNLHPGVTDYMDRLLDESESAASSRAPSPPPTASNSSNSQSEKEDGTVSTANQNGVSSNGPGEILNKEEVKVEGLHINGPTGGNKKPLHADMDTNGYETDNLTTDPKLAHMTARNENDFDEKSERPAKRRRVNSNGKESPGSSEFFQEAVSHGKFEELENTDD
Target,log2 fold change [1],log2 fold change (crizotinib),log2 fold change [2],log2 fold change [3],log2 fold change (duvelisib),log2 fold change (gandotinib),log2 fold change (tozasertib),log2 fold change [4],log2 fold change (doramapimod),log2 fold change (bafetinib),log2 fold change [5],log2 fold change (nilotinib),log2 fold change [6],log2 fold change (dasatinib),log2 fold change [7],log2 fold change [8],log2 fold change (tipifarnib),log2 fold change (ispinesib),log2 fold change [9],log2 fold change (mubritinib)
MELK (UniProt Q14680),0.109,-0.128,-0.099,0.054,-0.063,-0.046,-0.087,-0.047,-0.011,-0.06,0.086,0.033,-1.04 (active),-0.149,0.14,-0.092,0.097,,,
IMMT isoform 4 (UniProt Q16891),0.017,-0.102,0.084,-0.012,0.019,-0.093,0.002,0,-0.014,-0.119,0.018,-0.038,0.004,-0.019,0.003,0.015,-0.03,-0.202,0.018,0.012
MIER1 isoform 12 (UniProt Q8N108),0.009,-0.027,0.035,-0.034,-0.012,-0.004,-0.021,0.035,0.026,-0.016,0.031,0.012,-0.083,-0.028,-0.061,0.056,-0.004,-0.029,-0.041,0.052
LMBR1 isoform 3 (UniProt Q8WVP7),0.086,-0.198,0.019,-0.05,0.095,-0.812 (active),0.028,0.04,0.032,-0.182,0.007,,,0.012,,0.093,-0.044,-0.477,-0.143,0.063
IGF2R (UniProt P11717),0.031,-0.871 (active),-0.035,-0.035,0.048,0.017,0.025,0.019,-0.01,-0.338 (active),0.021,-0.02,-0.087,-0.023,0.021,0,0.045,-0.115,0.023,0.003
KLHDC4 (UniProt Q8TBB5),0.093,0.157,-0.07,0.111,-0.091,0.041,0.025,0.039,0.069,0.012,-0.018,0,-0.067,0.107,0.156,-0.175,0.106,0,-0.23,-0.333
MIA2 (UniProt Q96PC5),0.001,0.015,0.006,-0.059,-0.077,-0.034,0.09,0.044,-0.01,-0.068,-0.029,-0.002,-0.048,-0.051,-0.038,-0.058,0.029,0.011,0.041,-0.046
LEMD3 (UniProt Q9Y2U8),0.072,-0.12,-0.084,-0.016,-0.003,0.006,-0.015,0.114,-0.002,-0.171,-0.114,-0.127,-0.026,-0.106,0.037,0.163,-0.008,-0.095,0.049,0.001
